Screening data as filed in PubChem BioAssay.
Rab9 promoter act = Rab9 promoter activation; 2.8% of 320,000 active; Huh7 Rab9 promoter-luciferase reporter, luminescence, 24 h; AID 485297; Potency, µM (top dose mostly 9.22 µM), without a hit: top-dose activation, negative = inhibition, actives largely listed as activators; further: % of control where 0% means no effect; nearly all actives have a fitted effect of over 60% in size
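Rab9 promoter-driven luciferase in stably transfected Huh7 cells; 1500 cells/well rested 2 h, exposed to compound in DMSO for 24 h at 37 °C, 5% CO2. Luminescence read 10 min after adding luciferase reagent at ambient temperature.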
NPC1 prom act = activates the NPC1 promoter; Potency, µM (titrated, usually from 9.22 µM), without a hit: top-dose activation, hits mostly activators; AID 485313; Huh7 NPC1 promoter luciferase reporter, 24 h; 2.4% of 320,000 active; further: % of control where 0% means no effect; nearly all actives have a fitted effect of over 60% in size
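NPC1 promoter–luciferase Huh7 cells; 24 h compound; luminescence.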
uPA generation = blocks generation of uPA at the cell surface. cell surface uPA generation assay, qHTS. Potency, µM (top dose mostly 38.3 µM), for the others: top-dose activity change, negative = inhibition, usual class: inhibitors. 0.31% of 330,000 active. AID 540303; active means well fitted inhibition curve with a large enough effect; inconclusive means small, poorly fitted or top-dose-only effect; inactive means no such curve, though single readings can be large or run the other way; tested in mouse RAW 264.7 cells; further: on the % scale 0 is the no-effect control and ±100 the full control effect; nearly all actives have a fitted effect of over 55% in size
SMN2 splice enh = enhancers of SMN2 splice variant expression | HEK293 SMN2-luciferase splicing reporter, luminescence, 30-36 h | Potency, µM (series often up to 46.1 µM), without a hit: at the highest dose activity change, positive = activation, actives largely listed as activators | 2.8% of 210,000 active; further: % of control where 0% means no effect; nearly all actives have a fitted effect of over 55% in size
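HEK293 cells carry an SMN2 minigene-luciferase reporter in which exon 7 inclusion puts luciferase in frame. Cells were seeded at 2000 cells/well, attached for 10-12 hours, then exposed to compounds for 30-36 hours at 37C before ONE-Glo luminescence.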
FLuc modulator = inhibits or activates purified firefly luciferase, miR-21 counter-screen | 6.9% of 360,000 active | purified FLuc, Km substrates, luminescence inhibition | Potency, µM (top dose mostly 57.5 µM), without a hit: at the highest dose activity change, negative = inhibition, most hits filed as inhibitors;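 further: plate controls were vehicle for no effect and reference inhibitor for full effect; nearly all actives have a fitted effect of over 55% in size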
Target sequence (P08659 whole entry, looked up): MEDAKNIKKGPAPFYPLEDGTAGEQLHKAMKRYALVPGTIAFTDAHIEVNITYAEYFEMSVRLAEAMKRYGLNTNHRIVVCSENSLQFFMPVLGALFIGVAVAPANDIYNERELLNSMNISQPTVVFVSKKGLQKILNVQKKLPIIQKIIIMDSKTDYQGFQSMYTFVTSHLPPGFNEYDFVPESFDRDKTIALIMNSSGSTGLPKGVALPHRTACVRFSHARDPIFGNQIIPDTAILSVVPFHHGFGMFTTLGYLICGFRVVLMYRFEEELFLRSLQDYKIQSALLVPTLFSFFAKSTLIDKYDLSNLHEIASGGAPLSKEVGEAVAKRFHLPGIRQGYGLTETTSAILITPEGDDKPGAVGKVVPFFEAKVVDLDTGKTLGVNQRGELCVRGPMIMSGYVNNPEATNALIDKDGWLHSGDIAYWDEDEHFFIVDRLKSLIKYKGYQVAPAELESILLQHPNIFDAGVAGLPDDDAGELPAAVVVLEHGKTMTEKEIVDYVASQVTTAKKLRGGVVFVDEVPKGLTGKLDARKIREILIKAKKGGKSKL
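Biochemical qHTS of compounds, final roughly 60 µM downward over six points, against 10 nM purified firefly luciferase using Km concentrations of substrates (10 uM D-luciferin, 10 uM ATP) in Tris acetate pH 7.5 buffer; luminescence output.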
ELG1 genotoxic = inducers of genotoxicity in HEK293T ELG1-luciferase cells; HEK293T ELG1-luciferase reporter, luminescence, 16 h; Potency, µM (doses to about 46 µM), for the others: at the top dose activity change, positive = activation, most hits filed as activators; 1.3% of 330,000 active; further: % of control where 0% means no effect; nearly all actives have a fitted effect of over 60% in size
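Screening used a luciferase reporter fused to human ELG1 in HEK293T cells. Luminescence was read on a CCD plate imager after 16 hr exposure and 30 min ONE-Glo incubation.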
An asterisk follows results filed as active; ? = inconclusive; . = not tested or not shown; [ ] = dose if it differs, or a comment. An excerpt weighted towards active compounds, which were near 7.3% of everything screened. Unless noted, the call rests on the fitted dose curve; in most records, active means well fitted curve in the direction sought with a large enough effect; inconclusive means small, poorly fitted or top-dose-only effect, or another doubt; inactive means no such curve, though single readings can be large; an effect the other way counts as inactive or inconclusive. Potency means the concentration at half of the fitted maximal effect.

SMILES | Rab9 promoter act | NPC1 prom act | uPA generation | SMN2 splice enh | FLuc modulator | ELG1 genotoxic
CCOC(=O)c1ccc(Nc2ncnc3ccccc23)cc1 | ? | 23% | 7% | -27% | ? | -3%
Cc1ccn2cc(-c3ccc(O)c(O)c3)nc2c1 | 17% | ? | ? | . | 3µM* | 3.3µM*
COC(=O)[C@@H](NC(=O)O[C@@H]1C(=O)c2ccc(OC)cc2O[C@H]1c1ccc2c(c1)OCO2)C(C)C | . | . | . | 2% | . | .
CC(C)Oc1cccc(-c2cc(C(=O)N3CCN(S(C)(=O)=O)CC3)c3ccccc3n2)c1 | 25% | 20% | -1% | ? | 3µM* | -15%
Cc1c(-c2ccc(O)cc2)nc2nc(-c3ccccc3)c(-c3ccccc3)nn12 | -1% | -4% | . | . | 3% | 2%
O=C(N/N=C/c1ccc(Cl)cc1Cl)c1cccc(N2CCCC2=O)c1 | 7% | 13% | -4% | . | 6.7µM* | 0%
CCCOc1ccc(C(=O)Nc2ccc3c(c2)OCO3)cc1 | 2.8µM* | 1µM* | ? | . | 2.1µM* | 2.3µM*
CC(C)N(C(=O)CSc1nnc(NC(=O)c2ccco2)s1)C(C)C | -4% | -4% | 9% | -5% | -18% | 0%
Cc1ccc(OCc2nnc(-c3ccccc3)o2)cc1 | . | . | . | 25% | 17µM* | .
O=C(O)c1ccc2oc(=O)c(S(=O)(=O)c3ccc(F)cc3)cc2c1 | 0% | 1% | 1% | . | 1% | 2%
CCc1c(C)sc2c1CCN(C(=O)Nc1ccccc1C(F)(F)F)C2c1ccccc1 (configuration not stated) | . | . | . | . | 2% | .
CCOc1ccc(NC(=O)CSc2ccc(-c3ccco3)nn2)cc1 | -2% | 11% | 1% | . | ? | 0%
CCCC[C@@H]1C[C@H]1C(NC(=O)c1ccco1)c1ccccc1 (some centres not stated) | . | . | . | -25% | . | .
Cn1nnc(-c2ccc(OCc3ccccc3F)cc2)n1 | 1µM* | 0.63µM* | 2% | 8.9µM* | 1.9µM* | 9.2µM*
Clc1ccc(Nc2nc(-c3ccncc3)cs2)cc1 | . | . | 2% | . | . | .
CCOC(=O)c1c(NC(=O)C(C)Sc2cn(CCNC(=O)c3ccc(OC)cc3)c3ccccc23)sc2c1CCC2 (configuration not stated) | . | . | . | -10% | 0% | .
CC1=NN(C(N)=S)C(=O)C1N=Nc1ccc([N+](=O)[O-])cc1 (configuration not stated) | ? | ? | -5% | . | 3.4µM* | ?
c1cncc(CNc2cccc(-c3nc4ccccc4[nH]3)c2)c1 | 2.5µM* | 2.8µM* | -2% | 0.89µM* | 7.6µM* | ?
C/C(=N\Nc1cccc(C(=O)O)c1)c1cc2ccccc2o1 | 2.2µM* | ? | 2% | 11µM* | 11µM* | ?
Cc1ccc(NC(=O)Nc2ccc3c(c2)N(C)C(=O)CS3)nc1 | 4% | 0% | 9% | ? | -3% | 9%
Cn1c(=O)n(C)c2cc(N3CCOCC3)c(NC(=O)c3ccc(C(C)(C)C)cc3)cc21 | . | . | . | ? | 3% | .
COC(=O)N=Nc1c(O)[nH]c2ccc(Br)cc12 | 14% | 12% | -3% | . | -8% | -5%
NNc1nc(-c2ccccc2)nc2sc3c(c12)CCCC3 | 2.2µM* | 3.5µM* | -3% | -47% | 0.54µM* | 1.3µM*
COc1ccc(CC(=O)NCc2nnc(SCC(=O)Nc3cccc(F)c3)n2C)cc1 | -8% | 0% | 1% | 5% | 15µM* | 0%
CSc1n[nH]c(NCc2ccc(C)cc2)n1 | ? | 29% | -13% | 16µM* | 24µM* | ?
Cc1cc([N+](=O)[O-])c(C)c(Br)c1C | . | . | . | -10%[9.22 µM] | . | .
CC(=O)c1cccc(Nc2ncnc3c2cnn3-c2cccc(Cl)c2)c1 | . | . | . | . | -15% | .
CCOC(=O)c1sc(=NC(=O)c2cccs2)n(C)c1C | ? | 1% | -5% | 3.2µM* | 1.3µM* | ?
Cc1cccc(Cn2cnc3c(oc4ccccc43)c2=O)c1 | . | . | . | . | -1% | .
